Bioassay records (PubChem BioAssay)
CD40 NFkB inh = CD40 pathway inhibition in BL2 cells. BL2 NF-kB luciferase reporter, CD40L-induced, 4 h. inhibition, % at 10 µM. hit rate 0.94% among 83,000;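 active = mean inhibition of at least 50% with a set share of replicates also reaching that level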;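 note: 0% = neutral control wells and 100% = IKK inhibitor VII at 50 µM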
* hit, by the source's call; [ ] = remark or other dose. The full list was thinned out, with hits kept by preference.

SMILES	CD40 NFkB inh
COc1ccccc1NC(=O)N(C)C[C@@H]1OCc2ccccc2-c2c(n(C)c3ccccc23)C(=O)N([C@@H](C)CO)C[C@@H]1C	-3
COc1ccccc1-c1cn(CC[C@H]2CC[C@H](NC(=O)C3CCCC3)[C@H](CO)O2)nn1	0
C[C@@H]1CN([C@@H](C)CO)C(=O)Cc2cc(NS(=O)(=O)c3ccc(Cl)cc3)ccc2O[C@H]1CN(C)Cc1ccc(Cl)c(Cl)c1	65*
O=C(C1CCOCC1)N1CC(=O)N2[C@H](C1)[C@@H](c1ccc(C#CCc3ccccc3)cc1)[C@@H]2CO	58*[25 µM]
C[C@@H]1CN([C@@H](C)CO)C(=O)c2cccc(NS(=O)(=O)c3cn(C)cn3)c2O[C@@H]1CN(C)C(=O)Nc1ccc(F)cc1	-7[25 µM]
CS(=O)(=O)N1C[C@@H]2N[C@H](C1)C2c1ccc(-c2ccc(F)cc2)cc1 (stereo partly drawn)	14
O=C(C[C@H]1CC[C@@H]2[C@H](COC[C@H](O)CN2C(=O)c2ccccc2F)O1)NCc1ccc(Cl)c(Cl)c1	6[25 µM]
CC1Cc2ccccc2N1C(=O)c1cnsn1 (stereo not drawn)	7
Cc1ccccc1-c1ccc(C2[C@@H]3CN(C(=O)Nc4ccc(F)cc4)C[C@H]2N3)cc1 (stereo partly drawn)	37[25 µM]
N#Cc1ccccc1COC(=O)c1cc(S(=O)(=O)N2CCOCC2)ccc1F	11
CCCC(=O)Nc1ccc(Br)c(Cl)c1	9
FC(F)(F)c1cccc(CN2[C@@H]3CNC[C@H]2C3c2ccc(-c3ccncc3)cc2)c1 (stereo partly drawn)	2
O=C(C1CC1)N1C[C@@H]2[C@H](c3ccccc31)[C@@H](CO)N2C(=O)c1ccccc1F	-8
C[C@@H]1CN([C@@H](C)CO)C(=O)c2ccccc2-c2ccccc2CO[C@@H]1CN(C)Cc1cccnc1	-16[25 µM]
O=C(CS(=O)(=O)c1ccc(F)cc1)N1CCN(c2ccccc2)CC1	-22
CC(=NNC(=S)N1CCN(c2ccccn2)CC1)c1nccs1	78*
Cc1noc(C)c1S(=O)(=O)N(C)C[C@H]1OCc2ccccc2-c2c(n(C)c3ccccc23)C(=O)N([C@@H](C)CO)C[C@H]1C	65*[25 µM]
Cc1ccc(C)c(C(=O)NCCN(C)C)c1	7
COc1ccc(C[C@@H]2CCn3nncc3COCCCNC2=O)cc1	-7[25 µM]
CO[C@H]1CC[C@@H]2CCN(C)C(=O)[C@@H](C)N(C)C(=O)c3cccc(C#N)c3OC[C@H]1O2	0[25 µM]
CC(C)C(=O)NC(c1ccco1)c1ccc2cccnc2c1O (stereo not drawn)	-36
O=C(c1cccc(F)c1)N1CC[C@@H]2[C@@H](CO)Nc3ccc(-c4ccccc4)cc3[C@@H]21	-1
C[C@H]1CN(C)C(=O)c2cc(N(C)C)ccc2O[C@H]1CN(C)S(C)(=O)=O	-6
COc1ccccc1C(=O)NC1=NCCS1	-31
COc1ccc(C(=O)N2CCOCC2)cc1S(=O)(=O)N(C)Cc1ccccc1	8
SMILES	CD40 NFkB inh
COc1ccc(Sc2nnc(-c3ccccc3)cc2C#N)cc1	1
O=C(N/N=C/c1ccc2c(c1)OCO2)c1ccc2c(c1)OCO2	-62
C[C@H]1CN([C@@H](C)CO)C(=O)c2cc(NS(=O)(=O)c3cccs3)ccc2O[C@H]1CN(C)Cc1ccc(C(=O)O)cc1	2[25 µM]
CC(=O)N1[C@@H]2CN(S(=O)(=O)c3ccccc3C)c3ccccc3[C@@H]2[C@@H]1CO	-6[25 µM]
Cc1noc(C)c1NC(=O)N(C)C[C@@H]1OCCCC[C@@H](C)Oc2ccc(NC(=O)Nc3ccc(C(F)(F)F)cc3)cc2C(=O)N([C@H](C)CO)C[C@@H]1C	-10[25 µM]
COC(=O)[C@@H]1[C@@H](CO)[C@@H]2Cn3c(ccc(C4=CCCCC4)c3=O)[C@@H]2N1Cc1ccc2c(c1)OCO2	-4[25 µM]
CCOc1cc(/C=C(/C#N)C(N)=O)cc(CSc2ccccc2)c1O	-10[25 µM]
O=C(C[C@@H]1C=C[C@@H](NC(=O)Nc2ccccc2F)[C@H](CO)O1)NCc1ccc(-c2ccccc2)cc1	-8[25 µM]
C[C@H]1CN([C@@H](C)CO)C(=O)c2ccccc2-c2ccccc2CO[C@@H]1CN(C)C(=O)Nc1ccccc1C(F)(F)F	-2[25 µM]
C[C@H]1CN(C)C(=O)c2cccc(N)c2O[C@H]1CN(C)S(C)(=O)=O	-6
C[C@H](NC(=O)[C@H]1N[C@H]2c3ccc(C4=CCCC4)c(=O)n3C[C@H]2[C@@H]1CO)c1ccccc1	-8[25 µM]
COCC#Cc1ccc([C@H]2[C@H](CO)N3C(=O)CN(C(=O)C4CCCCC4)C[C@@H]23)cc1	1[25 µM]
CC(C)(C)[S@@](=O)N1Cc2cc(C(=O)N3CCCCC3)nc(-c3cccc(-c4ccc(C#N)cc4)c3)c2[C@H]1CCO	-4
CC=Cc1ccc2n(c1=O)C[C@@H]1[C@@H](CO)[C@H](C(=O)NC3CCC3)[C@H]2N1C(=O)c1ccccn1 (mixture of isomers)	2[25 µM]
Cc1cc(C(=O)N2CCC(C(=O)O)CC2)c(C)o1	0
COc1ccccc1C(=O)Nc1ccc2c(c1)C(=O)N(C)[C@H]1CC[C@H](CC(=O)Nc3cccc(C(C)C)c3)O[C@@H]1CO2	57*[25 µM]
Fc1ccccc1/C=C1\CCCC2=C1Nc1nnnn1C2c1ccccc1F (stereo not drawn)	75*
O=C(C[C@@H]1C[C@@H]2c3cc(NC(=O)Nc4ccccc4)ccc3O[C@@H]2[C@H](CO)O1)NCCN1CCCCC1	-9[25 µM]
CNC[C@H]1Oc2ccc(N(C)C)cc2C(=O)N([C@@H](C)CO)C[C@@H]1C	3[25 µM]
CN1[C@@H]2c3ccc(/C=C/c4ccccc4)c(=O)n3C[C@@H]2[C@@H](CO)[C@@H]1C(=O)NC1CCC1	-12
COc1ccccc1N1CCN(c2ccc(-c3ccccc3)nn2)CC1	53*
O=C1CC(c2ccco2)Sc2nc3ccccc3n21 (stereo not drawn)	-124
O=C(C[C@H]1C[C@H]2c3cc(NC(=O)Cc4ccncc4)ccc3O[C@H]2[C@@H](CO)O1)NCCN1CCCCC1	-3[25 µM]
COC(=O)c1ccc(CSc2nc3ccccc3c(=O)n2-c2ccccc2)o1	34
N#C[C@H]1[C@H](c2ccccc2-c2ccccc2)[C@H](CO)N1C(=O)NC1CCCC1	27[25 µM]
SMILES	CD40 NFkB inh
O=C(NC[C@H]1[C@H](c2ccccc2)[C@H](CO)N1Cc1ccccn1)C1CCCC1	-6[25 µM]
C[C@H]1CN(C)C(=O)c2cccnc2O[C@H]1CN(C)C	16
COc1cccc(C#Cc2ccc([C@@H]3[C@@H](CO)N(C(=O)C4CCOCC4)[C@H]3C#N)cc2)c1	55*
O=C(COC(=O)c1ccccc1[N+](=O)[O-])c1ccc(C2CCCCC2)cc1	91*
CC(OC(=O)c1cc(Br)ccc1O)C(=O)Nc1ccc(S(=O)(=O)N2CCCC2)cc1 (stereo not drawn)	65*
O=C(Nc1nc2ccccc2s1)c1cnccn1	28
Cc1ccc(S(=O)(=O)N[C@@H](Cc2ccccc2)C(=O)CCl)cc1	39*
C[C@H](CO)N1C[C@H](C)[C@@H](CN(C)S(=O)(=O)c2ccccc2)Oc2ccc(NC(=O)Nc3ccccc3)cc2C1=O	1
Cc1ccc(P(=O)(CSC(=N)N)c2ccc(C)cc2)cc1	61*
N#Cc1ccc(-c2ccc3c(c2)[C@H]2[C@H](CCN2C(=O)C2CC2)[C@@H](CO)N3)cc1	68*
CNC[C@H]1Oc2ccc(NC(=O)NC(C)C)cc2C(=O)N(C)C[C@H]1C	-1
CNC[C@@H]1Oc2ccccc2C(=O)N(C)C[C@H]1C	-6
COc1cccc(C#Cc2ccc3c(c2)[C@H]2[C@H](CCN2C(=O)Cc2ccccc2)[C@@H](CO)N3C)c1	7[25 µM]
CC(=O)Nc1ccc2c(c1)C(=O)N(C)C[C@H](C)[C@H](CN(C)C(=O)OC(C)(C)C)O2	5
O=[N+]([O-])c1cccc2cnccc12	11
COc1ccc(-c2c[n+](CC(=O)OC3CC(C)CCC3C(C)C)c3n2CCC3)cc1 (stereo not drawn)	79*
C[C@H]1CCCCO[C@@H](CN(C)Cc2ccc(C(F)(F)F)cc2)[C@@H](C)CN([C@@H](C)CO)C(=O)c2cc(NC(=O)Nc3cccc4ccccc34)ccc2O1	18[25 µM]
C[C@@H]1CN([C@@H](C)CO)C(=O)c2cc(NS(=O)(=O)c3cccs3)ccc2O[C@@H]1CN(C)Cc1ccc(C(=O)O)cc1	2[25 µM]
C[C@H]1CN([C@@H](C)CO)C(=O)c2ccccc2-c2ccccc2CO[C@@H]1CN(C)C(=O)Nc1cccc(Cl)c1Cl	25[25 µM]
